Experimental data from PubChem BioAssay.
Calls of active or inactive are those of the source.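 How the source made its calls, unless noted: active means visual image review flags a hit and inhibition of aggregation exceeds 20%; inconclusive means visual hit but inhibition at or below 20%; inactive means no hit on visual image review.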

How the values were obtained:
[1] = inhibitors of TNFa-induced NFkB p65 translocation, primary screen, imaging, HUVEC, MLSMR starter and 10KST1 sets (AID 438;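 active means inhibition above 20% together with a positive visual image hit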;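 further: compound added about 3h40 before a 20 min TNFalpha stimulation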;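 on inhibition: signal is the nuclear over cytoplasmic p65 intensity ratio per well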); settings: HUVEC TNFa-induced p65 nuclear translocation; cell count: measured here: nuclei count (cytotoxicity indicator), at 2.08 µM; inhibition: at 2 µM, stronger effect = higher value, 0% TNFa-plus-vehicle, 100% no-TNFa wells
[2] = inhibitors of mutant huntingtin aggregation, primary screen, imaging, exon1htt(103Q)mCFP cells, high-content imaging (AID 483); settings: exon1htt(103Q)mCFP cell line, aggregate imaging, at 2 µM; inhibition of aggregation: stronger effect = higher value; nuclei count: measured here: cell count, toxicity;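 further: compound exposure lasted 3 days before fixation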;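 on nuclei count: percent of the per-plate median nuclei count of sample wells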
[3] = inhibitors of E-selectin induction by TNFa, primary screen, imaging, HUVEC, immunofluorescence, MLSMR starter and 10KST1 sets (AID 487;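 active means visually confirmed hit in the image check and inhibition above 20%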;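 on inhibition: signal is fraction of cell area covered by stained E-selectin grains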;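 on nuclei count: 100% = median nuclei count of all wells on the same plate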); settings: HUVEC TNFalpha-induced E-selectin immunofluorescence imaging, at 2 µM; inhibition: stronger effect = higher value; nuclei count: measured here: cell number, toxicity
[4] = target: Voltage-gated potassium channel subunit beta-2 (Rattus norvegicus) (UniProt P62483); assay: KvBeta enzyme negative modulators, primary screen, biochemical, NADPH fluorescence (AID 622;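 active means fluorescence slope higher than the sample average by over 3 SD, cut at about -0.22 in these data, passing the limit was not always enough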;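 further: slope of raw intensity against log time taken from 70 to 1610 s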); settings: recombinant KvBeta, 4-cyanobenzaldehyde reduction, at 10 µM, stronger effect = higher value
Chain of Voltage-gated potassium channel subunit beta-2 (Rattus norvegicus) (P62483 whole entry, looked up): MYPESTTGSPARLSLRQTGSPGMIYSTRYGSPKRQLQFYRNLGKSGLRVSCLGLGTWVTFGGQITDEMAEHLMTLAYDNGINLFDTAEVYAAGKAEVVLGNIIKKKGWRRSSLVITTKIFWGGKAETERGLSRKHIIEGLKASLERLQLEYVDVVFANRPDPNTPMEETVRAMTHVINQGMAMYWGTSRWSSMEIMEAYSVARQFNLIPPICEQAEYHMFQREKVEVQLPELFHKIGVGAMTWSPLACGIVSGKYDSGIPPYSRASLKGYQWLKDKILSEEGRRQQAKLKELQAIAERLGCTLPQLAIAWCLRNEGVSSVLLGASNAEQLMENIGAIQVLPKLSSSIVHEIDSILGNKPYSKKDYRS

[5] = target: Voltage-gated potassium channel subunit beta-2 (Rattus norvegicus) (UniProt P62483); assay: KvBeta positive modulators, primary screen, biochemical, NADPH fluorescence (AID 623;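 active means NADPH fluorescence slope more negative than the mean of all samples by about 3 SD, 99.7% confidence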;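 further: fluorescence intensity change per second fitted from 20 to 320 s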); settings: Recombinant KvBeta, NADPH fluorescence decrease slope, 10 min; at 10 µM; stronger effect = lower value
[6] = target: Alpha-2C adrenergic receptor (Homo sapiens) (UniProt P18825); assay: modulators of alpha2C/GIRK thallium flux, primary screen, cell-based, HEK293 alpha2C/GIRK1/2 (AID 624;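 active means fluorescence slope after compound addition differing from the mean of all screened samples at 99.7% confidence, in either direction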;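 further: slope of fluorescence ratio to pre-addition baseline per second over 15 to 24 s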); settings: thallium flux BTC fluorescence, at 10 µM, actives lie on both sides
Chain of Alpha-2C adrenergic receptor (Homo sapiens) (P18825 whole entry, looked up): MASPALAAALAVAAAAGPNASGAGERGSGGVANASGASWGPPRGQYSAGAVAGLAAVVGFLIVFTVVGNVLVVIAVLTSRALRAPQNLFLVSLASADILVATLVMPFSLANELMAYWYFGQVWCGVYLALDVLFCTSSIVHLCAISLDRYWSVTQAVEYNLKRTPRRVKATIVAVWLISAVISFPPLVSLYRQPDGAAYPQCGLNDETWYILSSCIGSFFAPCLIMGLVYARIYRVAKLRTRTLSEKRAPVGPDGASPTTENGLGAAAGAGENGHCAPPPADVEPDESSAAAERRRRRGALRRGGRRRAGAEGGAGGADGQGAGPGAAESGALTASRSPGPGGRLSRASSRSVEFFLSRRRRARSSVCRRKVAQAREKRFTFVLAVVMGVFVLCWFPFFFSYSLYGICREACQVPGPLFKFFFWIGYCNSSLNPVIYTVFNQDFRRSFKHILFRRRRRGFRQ

[7] = inhibitors of Sendai virus-induced IRF3 signaling, primary screen, TLR/RLR signaling modifier project, cell-based, Sendai virus stimulus, luciferase, 10K MLSCN set (AID 602276;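 active means inhibition at or above 50% at 10 µM; inactive means inhibition below 50%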;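 further: firefly luciferase from ISG56 promoter only with Renilla not read in this screen; 0% = Sendai virus plus DMSO and 100% = medium plus DMSO without virus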); settings: HEK293 RL24 IRF3 luciferase reporter, at 10 µM, stronger effect = higher value
[8] = inhibitors of poly I:C-induced TLR3 signaling, primary screen, cell-based, poly I:C stimulus, luciferase, 10K MLSCN set (AID 602277;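 active means inhibition of the reporter signal at or above 50%; inactive means inhibition below 50%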); settings: HEK293-TLR3 RL24 IRF3 luciferase reporter, at 10 µM, stronger effect = higher value

| Structure (SMILES) | cell count [1] | inhibition [1] | inhibition of aggregation [2] | nuclei count [2] [%] | inhibition [3] | nuclei count [3] [%] | fluorescence slope [4] | NADPH fluorescence slope [5] | slope [6] | inhibition [7] | inhibition [8] |
| --- | --- | --- | --- | --- | --- | --- | --- | --- | --- | --- | --- |
| CC(=O)NCc1cccc(CNC(C)=O)n1 | 652 | 9.2% (inactive) | -29% (inactive) | 109 | -92.7% (inactive) | 101 | -0.432 (inactive) | -2.5e-05 (inactive) | 0.00626 (inactive) | 12% (inactive) | 14.4% (inactive) |
| COc1ccc(NC(=O)c2ccco2)cc1NC(=O)c1cccs1 | 400 | 3.8% (inactive) | 4.3% (inactive) | 95.9 | 13.8% (inactive) | 92.8 | -0.421 (inactive) | 2.6e-05 (inactive) | 0.00585 (inactive) | -10.6% (inactive) | -14.2% (inactive) |
| Cc1ccc(OCc2nnc(SCC(=O)Nc3ccc4c(c3)OCO4)n2C)cc1 | 325 | -6.5% (inactive) | 7.6% (inactive) | 77.3 | -59.2% (inactive) | 103 | -0.409 (inactive) | -5.7e-05 (inactive) | 0.00504 (inactive) | 17.9% (inactive) | 12.7% (inactive) |
| CCC(C(=O)Nc1ccccc1C(=O)N1CCCC1)N1C(=O)c2ccccc2C1=O (stereo not drawn) | 623 | 16.8% (inactive) | -16.8% (inactive) | 109 | -112% (inactive) | 112 | -0.356 (inactive) | 9.2e-06 (inactive) | 0.0034 (inactive) | 4.49% (inactive) | 15.4% (inactive) |
| CCOc1ccc(Cn2nnc(C(=O)Nc3ccc(OC)cc3OC)c2N)cc1 | 720 | -6.1% (inactive) | 7.2% (inactive) | 108 | -9.7% (inactive) | 106 | -0.49 (inactive) | -3.6e-05 (inactive) | 0.00559 (inactive) | -5.26% (inactive) | -8.45% (inactive) |
| CCCCOC(=O)c1cccc(NC(=O)CC)c1 | 667 | -22.3% (inactive) | -8.8% (inactive) | 97.1 | 16.4% (inactive) | 110 | -0.557 (inactive) | 4e-05 (inactive) | 0.00523 (inactive) | -34.7% (inactive) | -123% (inactive) |
| COc1ccc(S(=O)(=O)Nc2ccc(S(=O)(=O)N3CCCCC3)cc2)cc1OC | 444 | -4.8% (inactive) | -3.5% (inactive) | 110 | -34.6% (inactive) | 99.1 | -0.459 (inactive) | -4.3e-05 (inactive) | 0.00325 (inactive) | 5.56% (inactive) | 29.1% (inactive) |
| Cc1cccc(NC(=O)c2cnc3sccn3c2=O)n1 | 613 | -1.9% (inactive) | -0.7% (inactive) | 115 | -24.4% (inactive) | 109 | -0.604 (inactive) | 5e-07 (inactive) | 0.00666 (inactive) | -25.6% (inactive) | -61.7% (inactive) |
| CCc1ccc(C(=O)NC2CCCCC2)s1 | 355 | -1.2% (inactive) | 0.6% (inactive) | 98.5 | 11.7% (inactive) | 104 | -0.523 (inactive) | -4.3e-05 (inactive) | 0.00428 (inactive) | -41.5% (inactive) | -96.5% (inactive) |
| Cc1cc2ccccc2n1CCNC(=O)C1CC1 | 709 | -6.9% (inactive) | -3.6% (inactive) | 107 | -35% (inactive) | 120 | -0.42 (inactive) | -3.8e-05 (inactive) | 0.00596 (inactive) | 11.4% (inactive) | 33.2% (inactive) |
| Cc1cc(NC(=O)CSc2nnc(COc3cccc(C)c3C)n2Cc2ccco2)no1 | 363 | -8.7% (inactive) | 7.4% (inactive) | 93 | -60.4% (inactive) | 101 | -0.6 (inactive) | -6.6e-06 (inactive) | 0.00725 (inactive) | 4.7% (inactive) | 11.9% (inactive) |
| O=C(OCc1nnc(-c2ccccc2)o1)c1ccc2ccccc2n1 | 457 | -3.1% (inactive) | -11.6% (inactive) | 95.8 | -165% (inactive) | 106 | -0.565 (inactive) | 7e-05 (inactive) | 0.00433 (inactive) | -29.8% (inactive) | -34.4% (inactive) |
| CCC(C)NC(=O)CCNS(=O)(=O)c1ccc(Br)cc1 (stereo not drawn) | 605 | -17% (inactive) | 17.5% (inactive) | 66.3 | -109% (inactive) | 118 | -0.325 (inactive) | 6.7e-06 (inactive) | 0.00362 (inactive) | 3.69% (inactive) | 33% (inactive) |
| COc1ccc(CC(=O)N2CCOCC2)cc1OC | 383 | -0.8% (inactive) | 4.3% (inactive) | 106 | -53.3% (inactive) | 111 | -0.428 (inactive) | -5.5e-05 (inactive) | 0.00535 (inactive) | 15.7% (inactive) | 26.1% (inactive) |
| Cc1cc(C)cc(NC(=O)c2nnn(Cc3cc(C)ccc3C)c2N)c1 | 598 | 8.7% (inactive) | -15.9% (inactive) | 90.3 | -5.5% (inactive) | 125 | -0.564 (inactive) | -3.4e-05 (inactive) | 0.00689 (inactive) | 44.9% (inactive) | 14.5% (inactive) |
| Cn1c(=O)oc2cc(S(=O)(=O)N3CCCC(C(=O)NCC4COc5ccccc5O4)C3)ccc21 (stereo not drawn) | 751 | -1.9% (inactive) | -6.6% (inactive) | 105 | -40.9% (inactive) | 124 | -0.575 (inactive) | 1.7e-05 (inactive) | 0.00726 (inactive) | -12.4% (inactive) | -5.33% (inactive) |
| COc1ccc(NC(=O)C2Cc3ccccc3C(=O)O2)cc1 (stereo not drawn) | 642 | 0.3% (inactive) | 15.6% (inactive) | 105 | -19.3% (inactive) | 120 | -0.427 (inactive) | -6e-05 (inactive) | 0.00562 (inactive) | -11.7% (inactive) | -23.5% (inactive) |
| OCc1nc2ccccc2n1CCCOc1ccccc1 | 291 | -6% (inactive) | 11.9% (inactive) | 87 | -17.2% (inactive) | 96.5 | -0.382 (inactive) | -5.7e-05 (inactive) | 0.00561 (inactive) | -34.5% (inactive) | -119% (inactive) |
| Fc1cccc(Nc2ncnc3c2cnn3-c2ccccc2)c1 | 644 | -3.3% (inactive) | 0.4% (inactive) | 109 | -51.7% (inactive) | 127 | -0.57 (inactive) | 4.4e-06 (inactive) | 0.00538 (inactive) | -54.2% (inactive) | -148% (inactive) |
| O=C(Nc1ccc2c(c1)OCO2)C(c1ccccc1)N1CCC2(CC1)OCCO2 (stereo not drawn) | 649 | 2% (inactive) | -13.5% (inactive) | 107 | 23.5% (inactive) | 115 | -0.51 (inactive) | 3.6e-05 (inactive) | 0.00477 (inactive) | -14.7% (inactive) | 1% (inactive) |
| O=C(Nc1ccc2c(c1)nc1n2CCSC1)c1ccccc1 | 487 | -0.5% (inactive) | 13.7% (inactive) | 106 | -0.8% (inactive) | 119 | -0.444 (inactive) | -1.4e-05 (inactive) | 0.00391 (inactive) | -30.3% (inactive) | -80.3% (inactive) |
| CC(C)CCN(C)C1CCN(S(=O)(=O)c2ccc(F)cc2)CC1 | 638 | 0.8% (inactive) | -2.4% (inactive) | 82.9 | -35.4% (inactive) | 121 | -0.543 (inactive) | 1.3e-05 (inactive) | 0.00577 (inactive) | 10.6% (inactive) | 40.9% (inactive) |
| CC12CCC(C(=O)O)(c3nc(C#N)c(C#N)nc31)C2(C)C (stereo not drawn) | 437 | -4.7% (inactive) | 26.3% (inactive) | 90.9 | -15.3% (inactive) | 106 | -0.618 (inactive) | -3.8e-05 (inactive) | 0.0041 (inactive) | 15.9% (inactive) | 21.6% (inactive) |
| COc1ccc(-n2c(COc3cccc(C)c3)nnc2SCC(=O)NCc2ccco2)cc1 | 707 | -6.3% (inactive) | 5.1% (inactive) | 100 | -54.8% (inactive) | 100 | -0.596 (inactive) | -6.6e-05 (inactive) | 0.00613 (inactive) | -3.09% (inactive) | 10.9% (inactive) |
| CCCNC(=O)Nc1ccccc1C(=O)Nc1ccc(OC)cc1 | 351 | 8.1% (inactive) | -15.5% (inactive) | 104 | 25.8% (inactive) | 108 | -0.445 (inactive) | -1.6e-06 (inactive) | 0.00585 (inactive) | -1.84% (inactive) | 30.5% (inactive) |
| COc1ccc(OC)c(C2CC(=O)NC(SC)=C2C#N)c1 (stereo not drawn) | 662 | -9.6% (inactive) | -13.5% (inactive) | 114 | -23.1% (inactive) | 117 | -0.529 (inactive) | -3.6e-05 (inactive) | 0.00545 (inactive) | 8.75% (inactive) | 29% (inactive) |
| CC(C)c1ccc(C(O)c2cnc(C(C)C)n2C)cc1 (stereo not drawn) | 723 | 6.9% (inactive) | -27.2% (inactive) | 50.5 | -93.9% (inactive) | 106 | -0.552 (inactive) | -3.1e-05 (inactive) | 0.00678 (inactive) | -10.5% (inactive) | -5.66% (inactive) |
| COc1ccc2c(c1)C1(Nc3ccccc3-c3nc4ccccc4n31)C(=O)N2 (stereo not drawn) | 240 | 5.7% (inactive) | 11.7% (inactive) | 78 | 13.2% (inactive) | 110 | -0.493 (inactive) | -4.6e-05 (inactive) | 0.00486 (inactive) | 17.4% (inactive) | 36.3% (inactive) |
